# TTR transcr act – TTR transcription activation, primary screen | SH-SY5Y TTR promoter Gaussia luciferase, luminescence; 100% = recombinant luciferase protein wells | activation, % at 16.7 µM | actives 1.3% (n = 92,000) | AID 1117267;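 active = activation above the mean of all tested compounds plus 3 SD, cut at about 9.5% in these data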;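 note: cells exposed to compounds for one day before reading; 0% = median of all test compound wells on the plate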
# HuH7 TTR inh – decreases TTR transcription in HuH7 cells in activator counter-screen | shares compounds with TTR transcr act | HuH7 TTR promoter-Gaussia luciferase reporter, luminescence | inhibition, % at 16.7 µM | actives 4% (n = 1,100);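 active = average inhibition above the solvent-only control wells' mean plus 3 SD, cut at about 15% in these data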;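 note: 0% = cells with DMSO only and 100% = cells with inhibitor control FD; inhibitors lower well luminescence so higher value means more inhibition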
# TTR up confirm – human TTR transcription activation, confirmation; 1,100 tested, under 10 active; SHSY5Y TTR promoter Gaussia luciferase, luminescence; 100% = purified Lucia enzyme wells, no cells; shares compounds with TTR transcr act; activation, % at 16.7 µM; AID 1117280;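 active = mean activation above a set limit taken from the earlier primary screen, cut at about 11% in these data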;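 note: 0% = DMSO-treated cells and 100% = recombinant Lucia luciferase without cells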
# * = called active by the depositor. The entries come from a sample that favours hits as a whole.
SMILES,TTR transcr act,others
O=C(Nc1ccc(F)cc1)OCc1cn(Cc2ccc(F)cc2)nn1,-1,
S=c1[nH]nc(-c2ccncc2)n1/N=C/C=C/c1ccccc1,5,
Cc1cc(C)c(C)c(OCC(=O)O/N=C(\N)c2ccccn2)c1,10*,HuH7 TTR inh=-21;TTR up confirm=0
OC(C#CCN1CCCC1)c1ccccc1 (stereo not given),-1,
COc1ccc(S(=O)(=O)N2CCCC2C(=O)NCc2ccccc2Cl)cc1 (stereo not given),-2,
c1ccc2c(CSc3ncnc4nc[nH]c34)cccc2c1,1,
C=CCn1c(Sc2nc(C)cs2)nc2c1c(=O)[nH]c(=O)n2C,5,
COc1ccc(-c2cn(CCO)c(-c3ccc(Cl)nc3)n2)cc1,-2,
COC(=O)[C@]12C[C@H](CC(=O)NCc3cccs3)C(=O)N(Cc3ccccc3)C1=C[C@H](COCc1ccccc1)O[C@@H]2C,-1,
CCOC(=O)c1cc2cc(OC)ccc2n1C1CCN(CCc2ccccc2)CC1,1,
O=[N+]([O-])c1cccc(NC(=S)N2CCOCC2)c1,1,
O=C(Nc1ccccc1)NC1CCCCCCC1,-1,
CCOc1ccc(-n2c(SCC(=O)Nc3cc(C)on3)nc3c([nH]c4ccccc43)c2=O)cc1,-1,
CCc1ccc(S(=O)(=O)n2c(C)nc3ccccc32)cc1,3,
CCCC[C@H](C(=O)N(C)c1cccc(OC)c1)[C@@H](O)c1ccc(C(C)=O)cc1,-1,
Cc1cc(C)c(N(CC(=O)NCc2ccccc2)C(=O)c2csnn2)c(C)c1,0,
Cc1noc(C)c1NC(=O)Nc1ccc2c(c1)C(=O)N([C@@H](C)CO)C[C@@H](C)[C@H](CN(C)S(=O)(=O)c1ccc(F)cc1)OCCCC[C@H](C)O2,1,
CCOC(=O)[C@H]1[C@H]2COc3ccc(Br)cc3[C@@H]2N2C(=O)CN(CC3CCCO3)C(=O)[C@@]12C (stereo not given in full),-1,
COCCN(C(=O)c1ccc(N(C)S(=O)(=O)c2ccc(C)cc2)cc1)c1c(N)n(CC(C)C)c(=O)[nH]c1=O,9.8*,HuH7 TTR inh=5;TTR up confirm=0
NC(=O)CC(NC(=O)Cc1ccc(Br)cc1)c1ccc(NC2CCCCCC2)c([N+](=O)[O-])c1 (stereo not given),10*,HuH7 TTR inh=-8;TTR up confirm=0
COC(=O)[C@H](C)NC(=O)[C@@H]1CCCN1C(=O)CNP(=O)(OCc1ccccc1)OCc1ccccc1,-1,
CCOC(=O)[C@@]12CCCC3=C1N(CCC3)C(=O)[C@H]2CC(=O)N1CCOCC1,1,
COc1cc(O)c(C(CC(=O)N2CCCC(C)C2)c2ccccc2)c(OC)c1 (stereo not given),-1,
O=C(Nc1nc2ncccn2c1-c1ccccc1)c1ccc(F)cc1,0,
O=C(c1ccc(C(F)(F)F)cc1)N1CCC(=O)N([C@H](COCc2ccc(C(F)(F)F)cc2)Cc2ccccc2)CC1,-1,
SMILES,TTR transcr act,others
Cc1c(N(C)C(=O)c2ccc3c(c2)OCO3)c(=O)n(-c2ccccc2)n1C,-2,
Cc1ccc(C(=O)Nc2cccc(-c3nc4ncccc4o3)c2)cc1,-1,
Cc1ccc(N(CC(=O)NCc2ccc(F)cc2)C(=O)c2csnn2)cc1C,11*,HuH7 TTR inh=-16;TTR up confirm=0
c1cncc(C2OCC3(CO2)COC(c2cccnc2)OC3)c1 (stereo not given),5,
COc1ccc(OC)c(/C=C/C(=O)N2CCN(S(=O)(=O)c3ccc(C)cc3C)CC2)c1,4,
COC(=O)C[C@@H]1CC[C@@H]2[C@@H](COc3ccc(NC(=O)Nc4ccccc4)cc3C(=O)N2C)O1,-1,
CCn1c(SCC(=O)Nc2cc(C)on2)nnc1-c1ccc(OC)cc1,2,
Nc1ccccc1SCC(=O)Nc1cccc2ccccc12,-1,
C#CCNC(=O)C[C@@H]1C(=O)N2CCCC3=C2[C@@]1(C(=O)OCC)CCC3,4,
Cc1nnc(SCCn2c(N3CCCCC3)nc3c2c(=O)[nH]c(=O)n3C)s1,1,
CCCCOC(=O)C1=C(C)Nc2ncnn2C1c1cc(OC)ccc1OC (stereo not given),1,
COc1ccc(CNC(=O)C2CCCN2S(=O)(=O)c2ccc(Cl)cc2)cc1 (stereo not given),13*,HuH7 TTR inh=-12;TTR up confirm=0
CC(C)(N[C@@H](Cc1ccccc1)C(=O)NCCCc1ccccc1)C(=O)NCc1ccccc1,1,
O=C(Cc1ccc(F)cc1)N1CCC(CC2CC(c3cccc(Br)c3)=NO2)(C(=O)NCC2CCCCC2)CC1 (stereo not given),-2,
CSc1ccccc1NC(=O)CN(C)CC(=O)Nc1ccc(Cl)cc1F,-1,
O=C(CCc1ccncc1)NC1CCCc2c1cnn2-c1ccc(F)cc1F (stereo not given),-3,
Cn1cccc1C(=O)NC(=O)COC(=O)C12CC3CC(CC(O)(C3)C1)C2,11*,HuH7 TTR inh=-6;TTR up confirm=-1
O=C(OCc1ccccc1F)c1cc2ccccc2cc1O,11*,HuH7 TTR inh=-4;TTR up confirm=1
O=C(COC(=O)CCSc1ccccc1Cl)Nc1ccc(F)cc1F,10.0*,HuH7 TTR inh=-6;TTR up confirm=3
COCCn1cnc2c1c(=O)n(CC(=O)Nc1cc(C)on1)c(=O)n2Cc1ccccc1,16*,HuH7 TTR inh=-15;TTR up confirm=0
COc1ccc(N(C(C)C(=O)N/N=C/c2cccnc2)S(C)(=O)=O)cc1 (stereo not given),-1,
NC(=O)CC(NC(=O)Cc1ccc(Br)cc1)c1ccc(NC2CCCC2)c([N+](=O)[O-])c1 (stereo not given),2,
CC1CCc2cc(F)ccc2N1C(=O)CSc1nnc2c(n1)[nH]c1ccccc12 (stereo not given),-3,
Cc1ccccc1CSc1ccc(S(=O)(=O)N2CCCC2)cn1,3,
CCOc1ccc(NC(=O)CN(C)C(=O)c2ccncc2)cc1OCC,-1,
SMILES,TTR transcr act,others
O=C1CN(S(=O)(=O)c2cccc(Br)c2)CCN1,14*,HuH7 TTR inh=-10;TTR up confirm=0
COc1ccc2cc3cc(C(=O)Nc4ccc(F)cc4)sc3nc2c1,3,
CCOc1ccc(-n2c(SCC(=O)Nc3ccc4c(c3)OCCO4)nc3c(c2=O)SCC3)cc1,0,
O=C(O)CSCC(=O)Nc1cccc2ccccc12,10.0*,HuH7 TTR inh=-6;TTR up confirm=0
COc1ccc(NC(=O)Cn2c(=O)n(CC3CCCO3)c(=O)c3cc(OC)c(OC)cc32)c(OC)c1 (stereo not given),0,
COc1ccc2c(C#CCCO)c(-c3ccc(S(C)(=O)=O)cc3)sc2c1,-3,
C[C@H]1[C@@H](OC(=O)Nc2ccccc2F)CC[C@@]23CCCN2C(=O)CCC[C@@H]13,2,
COc1ccc(OC)c(N(CC(=O)Nc2ccccc2F)S(=O)(=O)c2ccccc2)c1,-2,
Cc1nc2ccccc2n1S(=O)(=O)c1ccc(Br)cc1,7,
CCCCCCCNC(=O)C1(CC2CC(c3cccc(Br)c3)=NO2)CCN(C(=O)c2ccccc2)CC1 (stereo not given),17*,HuH7 TTR inh=8;TTR up confirm=0
C[C@]12CC[C@H](O)CC1=C[C@H](O)C1C2CC[C@@]2(C)C1CC[C@@]2(O)C#Cc1ccc(CN)cc1 (stereo not given in full),12*,HuH7 TTR inh=1;TTR up confirm=0
Cc1nnc(NC(=O)c2ccc(S(=O)(=O)N3CC(C)CC(C)C3)cc2)o1 (stereo not given),5,
Cc1cc(C)cc(NC(=O)CC2Oc3ccc(C)cc3NC2=O)c1 (stereo not given),-1,
Cc1ccc(NC(=S)Nc2cc(C)on2)cc1,1,
O=C(NCCc1cccs1)C1CC(c2ccccc2[N+](=O)[O-])=NO1 (stereo not given),-2,
Cc1ccsc1-c1nc(C(N)=O)c2[nH]c(=O)n(-c3ccc(Cl)cc3)c2n1,2,
Brc1ccc(-c2c(-c3ccsc3)sc3ccccc23)cn1,-1,
Cc1ccc(S(=O)(=O)N2CC3(COC(C)(C)OC3)C[C@H]2CON2C(C)(C)CCCC2(C)C)cc1,-1,

# High-throughput results as filed in PubChem BioAssay.
